An excerpt weighted towards active compounds, which were near 6.2% of everything screened.
HT1080-NT tox: kills 2HG-producing HT-1080-NT fibrosarcoma cells; 360,000 compounds, 1.6% hits; Potency, µM (doses to about 46.1 µM), without a hit: at the highest dose activity, negative = less viability, actives largely listed as cytotoxic; HT-1080-NT fibrosarcoma viability, CellTiter-Glo ATP luminescence, 48 h;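 further: NT is the 2HG producing partner of a matched IDH1 knockdown line; 0% = DMSO-treated cells and -100% = media-only wells without cells; nearly all actives have a fitted effect of over 55% in size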
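Viability of the 2HG-overproducing fibrosarcoma line after 48 hours of compound exposure at 37 degrees C was determined by luminescence with CellTiter-Glo, and concentration-effect curves were then fitted and categorized.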
S2 tox: viability counter-screen for ATXN expression inhibitors | S2 cells (HEK-293 line with an ATXN2-luciferase reporter) viability, CellTiter-Fluor protease fluorescence, 24 h | Potency, µM (doses to about 56.7 µM), most hits filed as cytotoxic | 400,000 compounds, 0.49% hits | AID 651635; further: nearly all actives have a fitted effect of over 40% in size
KB-V1 cytotox: kills drug-selected multidrug resistant KB-V1 cells. KB-V1 MDR cells viability, CellTiter-Glo, 72 h. Potency, µM (series often up to 46.1 µM), hits mostly cytotoxic. 400,000 compounds, 3.4% hits; further: on the % scale 0 is the no-effect control and ±100 the full control effect; nearly all actives have a fitted effect of over 60% in size
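Cytotoxicity via CellTiter-Glo luminescence after 72 h compound exposure at 37 degrees C. Cells: drug-selected KB-V1 line, DMEM phenol-red free plus 10% FBS. Compounds tested at multiple concentrations; normalized data fitted to concentration-effect curves.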
KB-3-1 cytotox: kills parental KB-3-1 adenocarcinoma cells; KB-3-1 viability, CellTiter-Glo ATP luminescence, 72 h; 400,000 compounds, 1.4% hits; Potency, µM (top dose mostly 46.1 µM), most hits filed as cytotoxic; AID 1347075; further: on the % scale 0 is the no-effect control and ±100 the full control effect; nearly all actives have a fitted effect of over 60% in size
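Luminescent ATP read-out (CellTiter-Glo) measures survival of drug-naive KB-3-1 cells after 72 h compound exposure at 37 °C. Titration series was screened from lowest to highest concentration, with DMSO vehicle plates as background controls.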
HT1080 IDH1KD tx: toxicity to HT-1080 IDH1 knockdown cells (counter line); HT-1080 IDH1 knockdown viability, ATP luminescence, 48 h; 360,000 compounds, 2% hits; AID 686971; Potency, µM (doses to about 46.1 µM), for the others: at the highest dose activity, negative = toxicity, hits mostly cytotoxic;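 further: 0% = DMSO wells and -100% = cell-free medium wells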
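CellTiter-Glo luminescence after 48 h compound exposure at 37 degrees C of IDH1-knockdown HT-1080 cells in 5% FBS RPMI. %Activity scaled between DMSO wells and cell-free media wells, with curves fitted and assigned curve classes.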
ATXN2 expr inh: ATXN2 expression inhibition; HEK-293 ATXN2-luciferase reporter, luminescence, 24 h; Potency, µM (top dose mostly 57 µM), for the others: at the top dose activity change, negative = inhibition, actives largely listed as inhibitors; 360,000 compounds, 0.72% hits; further: on the % scale 0 is the no-effect control and ±100 the full control effect; nearly all actives have a fitted effect of over 55% in size
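ATXN2-luciferase reporter cells (luciferase flanked by upstream and downstream ATXN2 gene portions) were treated 24 h at 37 °C with compounds at up to 57 uM. SteadyGlo luminescence gave expression; GF-AFC fluorescence gave viability.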
Numbers without * were called inactive. The call rests on the fitted dose curve; in most records, active means well fitted curve in the direction sought with a large enough effect; inconclusive means small, poorly fitted or top-dose-only effect, or another doubt; inactive means no such curve, though single readings can be large; an effect the other way counts as inactive or inconclusive. Potency means the concentration at half of the fitted maximal effect.

Screening Cc1ccc(-c2noc(-c3cccnc3N(C)Cc3ccc(Cl)cc3)n2)cc1 returned S2 tox inactive, KB-V1 cytotox inactive, KB-3-1 cytotox inactive and ATXN2 expr inh 10.8%.
CCOC(=O)N1CCN(c2ncnc3c2[nH]c2ccc(F)cc23)CC1 was read as HT1080-NT tox -0.9%, S2 tox inconclusive, KB-V1 cytotox inconclusive, KB-3-1 cytotox inconclusive, HT1080 IDH1KD tx inconclusive and ATXN2 expr inh inconclusive.
CC(NC(=O)c1ccc(Cn2cc([N+](=O)[O-])cn2)o1)c1ccccc1 (stereo not given) was read as HT1080-NT tox -4.5%, S2 tox inactive, KB-V1 cytotox inactive, KB-3-1 cytotox inactive, HT1080 IDH1KD tx 7.3% and ATXN2 expr inh -0.7%.
For Cc1ccc(S(=O)(=O)c2nnn(CC(=O)Nc3ccccc3C)c2N)cc1C the results were S2 tox inactive, KB-V1 cytotox inactive, KB-3-1 cytotox inactive and ATXN2 expr inh -4.2%.
For CS(=O)(=O)N1CCc2cc(S(=O)(=O)Nc3ccc4c(c3)OCCO4)ccc21 the results were HT1080-NT tox inconclusive, S2 tox inactive, KB-V1 cytotox 20.6µM*, KB-3-1 cytotox inconclusive, HT1080 IDH1KD tx -22.4% and ATXN2 expr inh -15.3%.
Screening COc1ccc(Nc2nc(-c3sc(C)nc3C)cs2)c(OC)c1 returned HT1080-NT tox inconclusive, S2 tox inconclusive, KB-V1 cytotox inconclusive, KB-3-1 cytotox 7.31µM*, HT1080 IDH1KD tx 16.4µM* and ATXN2 expr inh -19.6%.
For O=C(NCC(=O)N1CCN(S(=O)(=O)c2ccccc2)CC1)c1ccc2ccccc2c1 the results were HT1080-NT tox -4.6%, S2 tox inactive, KB-V1 cytotox 11.6µM*, KB-3-1 cytotox inactive, HT1080 IDH1KD tx -1.2% and ATXN2 expr inh -34.7%.
For C=CCc1c(C)nc(SC)nc1Nc1ccc(C(=O)O)cc1 the results were HT1080-NT tox 3.1%, S2 tox inactive, KB-V1 cytotox 20.6µM*, KB-3-1 cytotox inconclusive, HT1080 IDH1KD tx inconclusive and ATXN2 expr inh -1.4%.
C=CCSc1nnc(NC(=O)CSc2nc3ccccc3[nH]2)s1 was read as HT1080-NT tox -14.7%, S2 tox inactive, KB-V1 cytotox inactive, KB-3-1 cytotox inactive, HT1080 IDH1KD tx -13.4% and ATXN2 expr inh 5.5%.
COC(=O)[C@@H]1C[C@@H](NC(=O)c2cnsn2)CN1Cc1ccc(Cl)cc1 was read as S2 tox inactive.
For Cc1ccc(-c2nnc(SCC(=O)Nc3ccccc3N3CCOCC3)o2)cc1 the results were HT1080-NT tox 8.5%, S2 tox inactive, KB-V1 cytotox 13µM*, KB-3-1 cytotox inactive, HT1080 IDH1KD tx 28.2% and ATXN2 expr inh -12.5%.
CC(C)CN(C(=O)COC(=O)C12CC3CC(CC(O)(C3)C1)C2)c1c(N)n(Cc2ccccc2)c(=O)[nH]c1=O was read as HT1080-NT tox 14.4%, S2 tox inactive, KB-V1 cytotox inactive, KB-3-1 cytotox inactive and HT1080 IDH1KD tx 9.7%.
For CC(C)(C)C(=O)NC(=S)NNC(=O)c1ccc(-c2ccccc2)cc1 the results were HT1080-NT tox 8.2µM*, S2 tox inconclusive, KB-V1 cytotox 9.2µM*, KB-3-1 cytotox inconclusive and HT1080 IDH1KD tx 7.31µM*.
For CCc1cc(C(=O)Nc2cc(S(=O)(=O)N(C)C)ccc2C)sc1C the results were HT1080-NT tox -7.4%, S2 tox inactive, KB-V1 cytotox 9.2µM*, KB-3-1 cytotox inactive and HT1080 IDH1KD tx -12.6%.
`COc1cccc(-c2cc(C(=O)Nc3cc(OC)c(OC)c(OC)c3)no2)c1` gave HT1080-NT tox inconclusive, S2 tox inactive, KB-V1 cytotox 3.66µM*, KB-3-1 cytotox inconclusive, HT1080 IDH1KD tx inconclusive and ATXN2 expr inh -38.3%.

Bioassay records deposited in PubChem by National Center for Advancing Translational Sciences (NCATS).
